Avidin fluor – compound fluoresces at 488/530 nm on avidin beads. 0.38% of 220,000 active. fluorescence (KMESF) at 10 µM. compound fluorescence 488/530 nm, flow cytometry; stronger effect = higher value; in the data active = fluorescence above about 47
RGS4-Gao reg – human RGS4-Galphao interaction regulation; P09471; Multiplexed bead flow cytometry, RGS4-Galphao binding; actives lie on both sides; binding response (% of control), % at 10 µM; 0.33% of 220,000 active; AID 1415; in the data active = binding response below about 49% or above about 150%; inactive = in between;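 note: fluorescent Galphao activated with aluminum fluoride binding bead-coupled RGS4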
Target sequence (P09471 whole entry, looked up): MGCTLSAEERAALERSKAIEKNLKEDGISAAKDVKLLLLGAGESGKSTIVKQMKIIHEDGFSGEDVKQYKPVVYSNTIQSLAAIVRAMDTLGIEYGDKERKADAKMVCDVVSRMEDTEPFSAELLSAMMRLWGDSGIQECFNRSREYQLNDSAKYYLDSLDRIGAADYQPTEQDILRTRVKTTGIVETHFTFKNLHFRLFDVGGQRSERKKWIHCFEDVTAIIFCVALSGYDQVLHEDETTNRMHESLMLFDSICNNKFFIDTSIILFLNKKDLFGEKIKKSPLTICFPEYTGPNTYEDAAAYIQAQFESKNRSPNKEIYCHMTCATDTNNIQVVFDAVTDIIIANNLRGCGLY
RGS7-Gao – regulators of human RGS7-Galphao interaction; Multiplexed bead flow cytometry, RGS7-Galphao binding; actives lie on both sides; P09471; binding response (% of control), % at 10 µM; 0.35% of 220,000 active; in the data active = binding response below about 49% or above about 150%; inconclusive = no clear call, values can overlap the other calls; inactive = in between;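 note: fluorescent Galphao held in activated GDP-AlF4 state binding bead-coupled RGS7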
GSH fluor – compound fluoresces at 488/530 nm on GSH beads | GSH beads flow cytometry, compound fluorescence 488/530 nm; stronger effect = higher value | fluorescence (KMESF) at 10 µM | 0.25% of 190,000 active | AID 1776; in the data active = fluorescence above about 89;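 note: glutathione beads carrying GST-tagged Bcl family fusion proteins plus one bare bead set; values are compound well signal with DMSO vehicle wells as background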
RGS8-Gao – human RGS8-Galphao interaction regulation. response (percent of control binding), % at 10 µM. multiplexed bead flow cytometry, RGS8-Galphao binding; actives lie on both sides. P09471. AID 1423. 0.34% of 220,000 active; in the data active = response below about 60% or above about 140%; inactive = in between;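 note: Galphao activated as the GDP aluminium fluoride complex binding bead-coupled RGS8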
RGS16-Gao – RGS16-Galphao interaction regulator (human) | AID 1441 | 0.38% of 220,000 active | binding response (% of control), % at 10 µM | bead-based flow cytometry RGS16-Galphao binding, fluorescence; actives lie on both sides | O15492+P09471;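 note: Galphao activated by GDP with aluminum fluoride before binding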
RGS4-Gao HTS – modulates binding between human RGS4 and Galphao. shares compounds with RGS16-Gao. RGS4–Galpha-o binding response, % at 10 µM. 99% of 1,600 active. multiplexed bead flow cytometry, RGS–Galpha-o binding;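 note: fluorescently labeled Galpha-o bound to GDP with aluminium fluoride binding biotinylated RGS beads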
Biotin-avidin – interferes with biotinylated probe binding to avidin beads | AID 1783 | shares compounds with RGS16-Gao | 1,700 tested, under 10 active | inhibition, % at 10 µM | streptavidin beads, fluorescein-biotin binding, flow cytometry;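 active = inhibition above 50%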;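 note: median green fluorescence of gated singlet beads compared with DMSO control wells; 0% = DMSO wells and 100% = complete loss of bead fluorescence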
RGS8-Gao confirm – confirmation of regulators of human RGS8-Galphao interaction; shares compounds with RGS16-Gao; bead-based flow cytometry RGS8-Galphao binding, fluorescence; actives lie on both sides; binding response (% of control), % at 10 µM; 3% of 1,700 active; AID 1836; in the data active = binding response below about 72% or above about 130%; inactive = in between;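 note: Galphao activated as GDP AlF4 complex before binding bead RGS8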
RGS7-Gao single – confirmation of regulators of human RGS7-Galphao interaction; shares compounds with RGS16-Gao; bead-based flow cytometry RGS7-Galphao binding; actives lie on both sides; response (percent of control binding), % at 10 µM; 7.8% of 1,700 active; in the data active = response below about 75% or above about 130%; inactive = in between;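 note: fluorescent Galphao activated with GDP and aluminum fluoride binding bead-coupled RGS7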
RGS16-Gao single – confirmation of regulators of human RGS16-Galphao interaction; shares compounds with RGS16-Gao; bead-based flow cytometry, RGS16-Galphao binding; actives lie on both sides; response (% of control binding), % at 10 µM; 4% of 1,700 active; in the data active = response below about 74% or above about 130%; inactive = in between;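 note: Galphao activated as the GDP aluminium fluoride complex binding bead-coupled RGS16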
RGS4-Gao single – confirmation of regulators of human RGS4-Galphao interaction | AID 1840 | 4% of 1,700 active | binding response (% of control), % at 10 µM | RGS4-Galphao binding, multiplexed bead flow cytometry; actives lie on both sides | shares compounds with RGS16-Gao; in the data active = binding response below about 74% or above about 130%; inactive = in between
RGS19-Gao conf – confirmation of regulators of human RGS19-Galphao interaction | response (percent of control binding), % at 10 µM | bead-based flow cytometry RGS19-Galphao binding; actives lie on both sides | AID 1841 | 5% of 1,700 active | shares compounds with RGS16-Gao; in the data active = response below about 50% or above about 160%; inactive = in between;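 note: 100% = no compound control and 0% = blank background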
Target sequence (P09471 whole entry, looked up): as above
Target sequence (P49795 whole entry, looked up): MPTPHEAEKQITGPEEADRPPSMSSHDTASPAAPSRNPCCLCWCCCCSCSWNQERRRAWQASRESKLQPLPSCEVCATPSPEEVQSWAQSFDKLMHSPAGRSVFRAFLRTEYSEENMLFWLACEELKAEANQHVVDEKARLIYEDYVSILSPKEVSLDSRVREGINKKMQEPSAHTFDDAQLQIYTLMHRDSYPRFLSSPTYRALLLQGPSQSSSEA
* hit, by the source's call; [ ] = dose if it differs, or a comment. Rows were chosen to be rich in hits. Some 1.2% of all compounds tested hit in one or more screens of this group. Unless noted, the rule behind the calls is not given here.

What do the screens show for `CN(C)CCCNCC(=O)NN(c1ccccc1)c1ccccc1`?
Avidin fluor: 8; RGS4-Gao reg: 102; RGS7-Gao: inconclusive; RGS8-Gao: 102; RGS16-Gao: 103

What do the screens show for `Nc1nc2n(n1)C(=O)CC(c1ccccc1)N2` (stereo unspecified)?
Avidin fluor: 6; RGS4-Gao reg: 99; RGS7-Gao: 102; GSH fluor: 12; RGS8-Gao: 102; RGS16-Gao: 101

How did COc1ccc(NC(=O)c2ccc(COCC(F)(F)C(F)F)cc2)cc1 do in these assays?
Avidin fluor: 2; RGS4-Gao reg: 78; RGS7-Gao: 93; GSH fluor: 13; RGS8-Gao: 68; RGS16-Gao: 25*; RGS4-Gao HTS: 78*; Biotin-avidin: 0; RGS8-Gao confirm: 104; RGS7-Gao single: 103; RGS16-Gao single: 104; RGS4-Gao single: 102; RGS19-Gao conf: 118

What do the screens show for `Cc1c(N2C(=O)CSC2c2ccc([N+](=O)[O-])cc2)c(=O)n(-c2ccccc2)n1C` (stereo unspecified)?
Avidin fluor: 43; RGS4-Gao reg: 164*[activator]; RGS7-Gao: inconclusive; RGS8-Gao: 115; RGS16-Gao: 165; Biotin-avidin: 1; RGS8-Gao confirm: 103; RGS7-Gao single: 102; RGS16-Gao single: 101; RGS4-Gao single: 101; RGS19-Gao conf: 104

Results for O=c1c2ccccc2sn1-c1cc(S(=O)(=O)N2CCOCC2)ccc1N1CCOCC1 ?
Avidin fluor: 1; RGS4-Gao reg: 99; RGS7-Gao: 123; GSH fluor: 19; RGS8-Gao: 48*; RGS16-Gao: 0.6*; RGS4-Gao HTS: 99*

What do the screens show for `Cc1ccc2nc(-c3ccc(NC(=O)CNC4CC4)cc3)sc2c1`?
Avidin fluor: 101*; RGS4-Gao reg: 108; RGS7-Gao: 217*[activator]; GSH fluor: 21; RGS8-Gao: 91; RGS16-Gao: 83; RGS4-Gao HTS: 108*; Biotin-avidin: 0; RGS8-Gao confirm: 98; RGS7-Gao single: 95; RGS16-Gao single: 97; RGS4-Gao single: 97; RGS19-Gao conf: 91

Results for CC(C)c1ccccc1NC(=O)COC(=O)c1cc(=O)[nH]c(=O)[nH]1 ?
Avidin fluor: 11; RGS4-Gao reg: 103; RGS7-Gao: inconclusive; GSH fluor: 16; RGS8-Gao: 100; RGS16-Gao: 102

How did CC(=O)NNc1cc(N2CCOCC2)nc(N2CCOCC2)n1 do in these assays?
Avidin fluor: 9; RGS4-Gao reg: 104; RGS7-Gao: inconclusive; GSH fluor: 16; RGS8-Gao: 101; RGS16-Gao: 101

What do the screens show for `CCOC(=O)c1ccccc1NC(=O)CN(c1ccc(OCC)cc1)S(C)(=O)=O`?
Avidin fluor: 9; RGS4-Gao reg: 90; RGS7-Gao: 93; GSH fluor: 12; RGS8-Gao: 82; RGS16-Gao: 36

How did Cc1cc(C)cc(NC(=S)NCc2ccc(S(N)(=O)=O)cc2)c1 do in these assays?
RGS4-Gao reg: 97; GSH fluor: 12; RGS8-Gao: 95; RGS16-Gao: 110; Biotin-avidin: 3; RGS8-Gao confirm: 97; RGS7-Gao single: 105; RGS16-Gao single: 102; RGS4-Gao single: 100; RGS19-Gao conf: 108

How did O=C(CCSc1nnc2ccc3ccccc3n12)Nc1ccc(F)cc1 do in these assays?
GSH fluor: 37; Biotin-avidin: -2; RGS8-Gao confirm: 102; RGS7-Gao single: 103; RGS16-Gao single: 101; RGS4-Gao single: 104; RGS19-Gao conf: 108

What do the screens show for `Cc1cc(C)n(CCNC(=O)CC2C(=O)NCCN2Cc2ccccc2C(F)(F)F)n1` (stereo unspecified)?
Avidin fluor: 5; RGS4-Gao reg: 102; RGS7-Gao: 97; GSH fluor: 16; RGS8-Gao: 100; RGS16-Gao: 101

What do the screens show for `COc1ccc(NC(C)=O)cc1NC(=O)CN1CCN(C(=O)c2ccco2)CC1`?
Avidin fluor: 2; RGS4-Gao reg: 130; RGS7-Gao: 123; GSH fluor: 32; RGS8-Gao: 153*[activator]; RGS16-Gao: inactive; RGS4-Gao HTS: 130*; Biotin-avidin: 1; RGS8-Gao confirm: 109; RGS7-Gao single: 112; RGS16-Gao single: 112; RGS4-Gao single: 110; RGS19-Gao conf: 121

Results for COc1ccc(C2CN=NC2C(=O)c2ccccc2)cc1 (stereo unspecified) ?
Avidin fluor: 8; RGS4-Gao reg: 103; RGS7-Gao: inconclusive; RGS8-Gao: 99; RGS16-Gao: 100

How did CN(C)CCNC(=O)/C(=C/c1ccc(-c2ccc(Cl)cc2)o1)NC(=O)c1ccccc1 do in these assays?
Avidin fluor: 3; RGS4-Gao reg: 183*[activator]; RGS7-Gao: 186*[activator]; GSH fluor: 11; RGS8-Gao: 163*[activator]; RGS16-Gao: 133; Biotin-avidin: 0; RGS8-Gao confirm: 103; RGS7-Gao single: 97; RGS16-Gao single: 100; RGS4-Gao single: 99; RGS19-Gao conf: 89

What do the screens show for `Cc1ccc(SCCNC(=O)/C=C/c2ccc([N+](=O)[O-])cc2)cc1`?
Avidin fluor: 17; RGS4-Gao reg: 113; RGS7-Gao: 112; GSH fluor: 9; RGS8-Gao: 135; RGS16-Gao: 280*[activator]; RGS4-Gao HTS: 113*; Biotin-avidin: -1; RGS8-Gao confirm: 100; RGS7-Gao single: 103; RGS16-Gao single: 102; RGS4-Gao single: 102; RGS19-Gao conf: 95

How did O=C(c1ccc2ccccc2c1)C1CCCN(S(=O)(=O)c2cccnc2)C1 (stereo unspecified) do in these assays?
Avidin fluor: 10; RGS4-Gao reg: 103; RGS7-Gao: 107; GSH fluor: 25; RGS8-Gao: 106; RGS16-Gao: 112

Screening results from PubChem BioAssay.
